Only a selection was taken, and hits are over-represented in it overall.
HT1080NT lethal – qHTS for induction of synthetic lethality in tumor cells producing 2HG: qHTS for the HT-1080-NT fibrosarcoma cell line; 360,000 tested, 1.6% active; Potency, µM (top dose mostly 46.1 µM), for inactives: at the highest dose activity, negative = less viability, usual class: cytotoxic; HT-1080-NT fibrosarcoma viability, CellTiter-Glo ATP luminescence, 48 h;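 also: NT is the 2HG producing partner of a matched IDH1 knockdown line; potency is read from the fitted curve at half-maximal effect; 0% = DMSO-treated cells and -100% = media-only wells without cells; nearly all actives have a fitted effect of over 55% in size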
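Compounds were tested in concentration-response format on HT-1080-NT cells for 48 hours at 37 degrees C. Cell viability came from CellTiter-Glo luminescence; curves were classified by r2, response magnitude and activity.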
HT1080 IDH1KD tx – qHTS for induction of synthetic lethality in tumor cells producing 2HG: qHTS for the HT-1080-IDH1KD cell line | Potency, µM (doses to about 46.1 µM), inactives show at the highest dose activity, negative = toxicity, hits mostly cytotoxic | 360,000 tested, 2% active | HT-1080 IDH1 knockdown viability, ATP luminescence, 48 h;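 also: potency is read from the fitted curve at half-maximal effect; 0% = DMSO wells and -100% = cell-free medium wells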
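IDH1KD HT-1080 cells, 750/well, RPMI + 5% FBS; compound pinned after 2 h settling; 48 h, 37 °C; CellTiter-Glo luminescence; % activity normalised to DMSO and no-cell wells; curves fitted, classed by r2 and efficacy.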
TDP1 cell CPT – qHTS for Inhibitors of human tyrosyl-DNA phosphodiesterase 1 (TDP1): qHTS in cells in presence of CPT | 420,000 tested, 12% active | Potency, µM (titrated, usually from 46.2 µM), for inactives: at the top dose activity change, negative = growth inhibition, most hits filed as inhibitors | chicken DT40 Tdp1-/-;hTDP1 cells + 20 nM CPT, ATP luminescence, 48 h; also: potency is read from the fitted curve at half-maximal effect; nearly all actives have a fitted effect of over 55% in size
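Chicken DT40 Tdp1-/- cells stably complemented with human TDP1 were seeded at 400 cells/well in medium containing 20 nM camptothecin, exposed to pin-transferred compounds, and grown at 37 °C for at least 48 hr. Viability was read as ATP luminescence.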
DT40 TDP1 no CPT – qHTS for Inhibitors of human tyrosyl-DNA phosphodiesterase 1 (TDP1): qHTS in cells in absence of CPT; 420,000 tested, 15% active; DT40 Tdp1-/- hTDP1 cells, no CPT, ATP luminescence, 48 h; Potency, µM (titrated, usually from 46.2 µM), inactives show at the highest dose activity change, negative = growth inhibition, hits mostly inhibitors; also: potency is read from the fitted curve at half-maximal effect; nearly all actives have a fitted effect of over 55% in size
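Compound effects on proliferation are scored in DT40 Tdp1-/-;hTDP1 cells in the absence of CPT. ATP levels (CellTiter-Glo luminescence) are recorded after a ≥48 hr, 37 °C incubation.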
ALOX12 inh – Primary qHTS assay for inhibitors of human arachidonate 12S-lipoxygenase (ALOX12): Round 2. Potency, µM (doses to about 108 µM), without a hit: at the highest dose activity change, negative = inhibition, most hits filed as inhibitors. purified 12hLO, xylenol orange hydroperoxide absorbance. 580,000 tested, 1.1% active. Polyunsaturated fatty acid lipoxygenase ALOX12 (Homo sapiens), P18054; also: potency is read from the fitted curve at half-maximal effect
Target sequence (P18054 whole entry, looked up): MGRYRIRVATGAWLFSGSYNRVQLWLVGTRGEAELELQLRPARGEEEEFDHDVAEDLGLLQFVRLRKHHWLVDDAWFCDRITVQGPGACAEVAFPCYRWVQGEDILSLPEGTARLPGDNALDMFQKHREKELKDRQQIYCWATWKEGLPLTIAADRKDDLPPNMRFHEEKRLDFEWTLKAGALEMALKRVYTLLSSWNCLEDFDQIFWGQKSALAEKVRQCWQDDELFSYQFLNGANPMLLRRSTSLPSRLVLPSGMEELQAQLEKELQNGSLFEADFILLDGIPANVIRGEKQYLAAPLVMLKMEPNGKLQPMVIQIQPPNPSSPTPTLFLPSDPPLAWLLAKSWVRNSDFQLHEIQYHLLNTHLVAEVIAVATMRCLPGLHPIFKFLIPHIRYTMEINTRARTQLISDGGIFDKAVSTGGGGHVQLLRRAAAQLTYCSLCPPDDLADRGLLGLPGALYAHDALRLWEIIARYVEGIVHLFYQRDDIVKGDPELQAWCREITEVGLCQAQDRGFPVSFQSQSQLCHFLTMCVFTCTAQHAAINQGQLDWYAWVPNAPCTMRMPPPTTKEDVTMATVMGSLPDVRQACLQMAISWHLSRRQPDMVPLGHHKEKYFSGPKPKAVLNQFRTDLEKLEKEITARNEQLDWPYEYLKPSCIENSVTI
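Purified human 12hLO at 150 nM in 25 mM Hepes, 0.01% Triton X-100, pH 7.0, preincubated 15 min at room temperature with compound. Reaction started with 40 uM arachidonic acid, 30 min at room temperature. Hydroperoxide measured by Fe-xylenol orange, 573/405 nm absorbance ratio.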
IL-1B inflam inh – qHTS for Inhibitors of Inflammasome Signaling: IL-1-beta AlphaLISA Primary Screen. AID 743279, 2014. activity change, % at 57.5 µM. THP-1 LPS/ATP IL-1B secretion, AlphaLISA, 16 h; hits give low values. 360,000 tested, 4.7% active; in the data active = activity change below about -50%; inconclusive = mostly about -30% to -49%
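THP-1 cells pretreated 1 hr with compounds (up to 57.5 uM final), then stimulated with LPS (250 ng/mL final) plus ATP (1.25 mM final); secreted IL-1B measured by AlphaLISA after 16 hr, decreased signal indicating inhibition.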
Numbers without * were called inactive; ? = inconclusive; . = no result given; [ ] = dose if it differs, or a comment. Unless noted, calls follow the shape of the dose curve; as a rule, active = well fitted curve in the direction sought with a large enough effect; inconclusive = small, poorly fitted or top-dose-only effect, or another doubt; inactive = no such curve, though single readings can be large; an effect the other way counts as inactive or inconclusive. Unless noted, % is scaled to controls: 0 for no effect and ±100 for the full control effect.

SMILES | HT1080NT lethal | HT1080 IDH1KD tx | TDP1 cell CPT | DT40 TDP1 no CPT | ALOX12 inh | IL-1B inflam inh
COc1ccc(C2C(C#N)=C(N)OC3=C2C(=O)CC(C)(C)C3)cc1 (configuration not stated) | 1% | 2% | 4% | 0% | -11% | -1
O=C(/C=C/c1ccco1)OCc1nnc(-c2ccc(Cl)cc2)o1 | 0% | 18% | 7% | -9% | 45µM* | 0
C/C(=N\NC(=S)Nc1ccccc1C)C1Cc2ccccc2C(=O)O1 (configuration not stated) | -10% | -20% | ? | 6.5µM* | ? | 1
CCC(Oc1ccccc1F)C(=O)N1CCC(c2nc3ccccc3s2)CC1 (configuration not stated) | . | . | ? | 16µM* | 3% | .
CN(C)CCCN(C(=O)c1ccc(Br)s1)c1nc2cc3c(cc2s1)OCCO3 | -10% | ? | 29µM* | ? | ? | -93*
Cc1cn2nc(C(=O)N3CCC(NC(=O)c4c(F)cccc4F)CC3)cc2c(=O)[nH]1 | . | . | . | . | -10% | .
FC(F)(F)c1cccc(NC(=S)NCc2ccccc2)c1 | ? | ? | 21µM* | 23µM* | ? | -2
CC(=O)c1cccc(Nc2cc(C)nc3c(C)cccc23)c1 | -8% | -29% | -26% | ? | -3% | -75*
Cc1cc(/C=C2/NC(=O)NC2=O)c(C)n1-c1ccccn1 | -5% | 2% | -5% | -10% | ? | 42
Nc1ncnc(Sc2ncccn2)c1[N+](=O)[O-] | -14% | 16µM* | 1.2µM* | 1.3µM* | -17% | -27
COc1ccc(CNC(=O)COC(=O)CN2C(=O)C3CC=CCC3C2=O)cc1 (configuration not stated) | -5% | -4% | -10% | -8% | -7% | -4
Cc1ccc(S(=O)(=O)NCCc2nnc3ccc(SCc4cccc(F)c4)nn23)cc1 | . | . | 15µM* | 23µM* | -25% | .
Cc1ccc(C2Cn3cnc(C(=O)N4CCC(C(=O)NCCCc5ccccc5)CC4)c3CO2)cc1 (configuration not stated) | . | . | . | . | 17% | .
CCOC(=O)c1sc(NC(=O)c2ccc(S(=O)(=O)N3CCCCCC3)cc2)cc1C | . | . | . | . | -17% | .
Fc1ccc(NC(=S)N2CCN(c3cccc(C(F)(F)F)c3)CC2)cc1 | -3% | -14% | 21µM* | 13µM* | ? | 8
O=C(NC1CCN(Cc2ccccc2)C1)c1cnn(-c2ncc3c(n2)-c2ccccc2CC3)c1C1CC1 (configuration not stated) | . | . | 7%[9.04 µM] | -17% | 1% | .
C/C(=N\NC(=O)c1nnn(-c2nonc2N)c1-c1ccc2c(c1)OCO2)c1cccs1 | -2% | -14% | 1.6µM* | ? | 2% | 8
CC(O)(c1cccnc1)c1nc(/C=C/c2ccccc2)cs1 (configuration not stated) | -15% | -19% | ? | 21µM* | -3% | 41
CC[N+]1(CC(=O)c2ccc(I)cc2)CCCCC1 | . | . | ? | -20% | . | .
COCCN(CC(=O)NCC1CCCO1)C(=O)CCC(=O)Nc1ccccn1 (configuration not stated) | 19% | 0% | 13µM* | 23µM* | 1% | -9
O=C(CC1N=C2c3ccccc3N=C(SCC(=O)Nc3ccc(F)cc3)N2C1=O)NCc1ccco1 (configuration not stated) | . | . | ? | 16µM* | -18% | .
COc1ccc2c(c1)CCc1c(C(=O)Nc3c(C)nn(Cc4ccc(Cl)c(Cl)c4)c3C)noc1-2 | . | . | 12µM* | 13µM* | ? | .
Cn1c(=O)c2c(nc(NC3CCCCC3)n2CC(O)COc2ccccc2)n(C)c1=O (configuration not stated) | -2% | -7% | ? | 23µM* | 1% | -5
CSc1cccc(C(=O)Nc2nc(-c3nc4ccccc4s3)cs2)c1 | . | . | . | . | -27% | .
O=C(NCCCNc1ccc(C(F)(F)F)cc1[N+](=O)[O-])c1ccc(Cl)cc1 | ? | ? | ? | -22% | 8% | -17
SMILES | HT1080NT lethal | HT1080 IDH1KD tx | TDP1 cell CPT | DT40 TDP1 no CPT | ALOX12 inh | IL-1B inflam inh
O=C(c1cccc(N2C(=O)C3C4C=CC(C4)C3C2=O)c1)N1CCN(c2ccccc2Cl)CC1 (configuration not stated) | -5% | -9% | ? | 21µM* | -11% | -19
NC(=O)CCS(=O)(=O)CCN1CCCCC1 | 12% | 9% | 11% | -3% | 0% | -4
COc1nc2ccccc2cc1-c1noc(-c2cccc(C)c2)n1 | . | . | . | . | 7% | .
O=c1ccc(Cl)cn1Cc1ccccc1F | -1% | 3% | 16% | -1% | -16% | 7
Cc1ccc(C(=O)/C=C/NNC(=O)c2ccccc2O)cc1 | -24% | -26% | 16µM* | ? | ? | 90
CC(N)c1ccc(OCC(F)(F)F)cc1 (configuration not stated) | . | . | . | . | -8% | .
CC(C)Cc1ccc(CN2CCCC(NC(=O)CCN3CCCCC3=O)C2)cc1 (configuration not stated) | -15% | -5% | ? | ? | 13% | 21
CCN(CC)C(=O)[C@@H](C)C1CC[C@@]2(C)CC[C@H](NC(=O)COc3ccccc3)[C@@H](C)[C@@H]2[C@H]1O (some centres not stated) | . | . | . | . | 6% | .
O=C(CC1CCCCC1)NCCc1noc(C2CC2)n1 | . | . | . | . | 16% | .
COc1cccc(OCc2nc(C(=O)N(C)C(C)c3ccon3)co2)c1 (configuration not stated) | . | . | . | . | 8% | .
CCn1cc(S(=O)(=O)N2CCCOCCNC(=O)[C@@H]3CCC[C@@H]32)cn1 | . | . | . | . | 59% | .
CCCCCOc1c(Cl)cc(C(=O)N(Cc2ccc(C)o2)C2CCS(=O)(=O)C2)cc1Cl (configuration not stated) | . | . | 18µM* | 16µM* | -51% | .
CCCCn1cnc2c(SCc3cccc(F)c3)nc(N)nc21 | -15% | -15% | -23% | ? | -22% | -25
CC1CCCN(S(=O)(=O)c2ccc(C(=O)Nc3nnc(-c4ccco4)o3)cc2)C1 (configuration not stated) | -8% | 17% | 8.2µM* | 7.3µM* | -11% | 28
CCCCOc1cccc(C(=O)N(Cc2ccc(Br)o2)C2CCS(=O)(=O)C2)c1 (configuration not stated) | . | . | 18µM* | 16µM* | 0% | .
COc1ccccc1-c1nnc(SCC(=O)NCc2c(C)c(Cl)cc(C(C)C)c2O)o1 | ? | 16µM* | 29µM* | ? | 13% | -12
